Shown are actives, neighbours in structure and some others; about 3.1% of the full set was active somewhere.
p53null 39C kill – selectivity test: cytotoxicity in p53 null cells, nonpermissive temperature. Potency, µM (titrated, usually from 46.1 µM), for the others: at the top dose activity, negative = cell killing, actives largely listed as cytotoxic. AID 904. H1299 p53-null (neo) cells, 39C, ATPlite viability, 24 h. 55,000 compounds, 0.97% hits;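 note: potency is the fitted concentration of half-maximal effect; 0% = DMSO only and -100% = full killing by 100 µM tamoxifen; nearly all actives have a fitted effect of over 50% in size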
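Concentration-response (up to 46 uM) was run for 24 h at the nonpermissive 39C on H1299-p53A138V or H1299-neo cells. ATP content was measured with ATPlite luminescence. AC50 values were Hill-modeled after normalizing between DMSO and 100 uM tamoxifen killing.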
p53null 32C tox – kills p53 null cells at the permissive temperature; H1299-neo p53 null cells, ATP luminescence, 24 h, 32C; Potency, µM (titrated, usually from 46.1 µM), without a hit: at the top dose activity change, negative = cytotoxicity, actives largely listed as cytotoxic; 55,000 compounds, 0.62% hits; AID 903;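 note: potency is the fitted concentration of half-maximal effect; 0% = DMSO only and -100% = full killing by 100 µM tamoxifen; nearly all actives have a fitted effect of over 55% in size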
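AC50 values derive from Hill modelling of qHTS concentration-response data (up to 46 uM) in H1299-neo cells. Cells were treated 24 h at 32C following overnight attachment at 37C; viability was read as cellular ATP.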
SKOV3 invasion – inhibitors of ovarian cancer cell adhesion and invasion in omental model; SKOV3ip1-GFP adhesion/invasion on 3D omental model, fluorescence; 46,000 compounds, 0.1% hits; Potency, µM (highest dose often 45.8 µM), without a hit: top-dose activity change, negative = inhibition, usual class: inhibitors;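 note: potency is the fitted concentration of half-maximal effect; plate controls were DMSO wells for no effect and tomatine positive control wells for full effect; nearly all actives have a fitted effect of over 65% in size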
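A 3D layer of primary human omental fibroblasts, mesothelial cells, fibronectin and collagen I, grown 48 hr, received SKOV3ip1-GFP cells in serum-free medium plus compounds at 0.36-46 umol/L. After 2 hr RT and 16 hr 37 C, fixed adherent GFP cells were counted; normalized to DMSO and tomatine.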
pS6 MEF inh – inhibitors of mTORC1 signaling in Tsc2-/- p53-/- MEF cells; Tsc2-/- p53-/- MEF, phospho-rpS6 immunofluorescence/PI, 24 h; Potency, µM (doses to about 38.3 µM), inactives show at the highest dose activity change, negative = inhibition, usual class: inhibitors; 44,000 compounds, 0.78% hits; AID 493208;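 note: potency is the fitted concentration of half-maximal effect; plate controls were DMSO for no effect and rapamycin for full effect; nearly all actives have a fitted effect of over 50% in size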
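Immunofluorescence of rpS6 phosphorylation in Tsc2-/-, p53-/- MEFs after 24 h compound exposure, normalized to propidium iodide signal. Activity is expressed as % positive cells, thresholded with 7.5 nM rapamycin.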
PMP22 txn – modulates PMP22 transcription in S16 Schwann cells; S16 Pmp22-F2sN Schwann cells, FLuc/NLuc coincidence luminescence, 24 h; Potency, µM (titrated, usually from 57.5 µM), inactives show at the highest dose activity change, negative = inhibition, most hits filed as inhibitors; 43,000 compounds, 2% hits; active = clear falling dose curves in both reporters; inconclusive = both reporters move, but less clearly or upward; inactive = either reporter flat; the % is the NLuc reporter signal; note: potency is the fitted concentration of half-maximal effect; % is set by controls: 0 for no effect and ±100 for the full control effect
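Transcriptional readout in edited S16(c9) cells: two luciferases reported from the Pmp22 locus, measured in turn after 24 h compound incubation.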
S16 viability – toxic to S16 Pmp22-F2sN Schwann cells. S16 Pmp22-F2sN Schwann cells viability, CellTiter-Glo, 24 h. Potency, µM (highest dose often 57.5 µM), inactives show at the highest dose activity change, negative = cytotoxicity, usual class: cytotoxic. 43,000 compounds, 0.48% hits; note: potency is the fitted concentration of half-maximal effect; % is set by controls: 0 for no effect and ±100 for the full control effect; nearly all actives have a fitted effect of over 65% in size
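Used to flag compounds lowering reporter output through toxicity, this quantitative HTS measures ATP-based CellTiter-Glo luminescence in S16 Pmp22-F2sN Schwann cells after 24 h compound exposure at 37C.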
NLuc sat counter – counter-screen for PMP22 expression modulators: NanoLuc inhibition, saturating substrate. shares compounds with PMP22 txn. Secreted NLuc enzyme (filtered S16 cell medium), Nano-Glo luminescence. Potency, µM (doses to about 57.5 µM), without a hit: top-dose activity change, negative = inhibition, actives largely listed as inhibitors. 690 compounds, 4% hits. AID 1508638; note: potency is the fitted concentration of half-maximal effect; % is set by controls: 0 for no effect and ±100 for the full control effect
NLuc Km ctr – inhibits NanoLuc under Km conditions, PMP22 counter-screen. shares compounds with PMP22 txn. secreted NLuc enzyme, coelenterazine luminescence, Km conditions. Potency, µM (doses to about 57.5 µM), inactives show at the top dose activity change, negative = inhibition, usual class: inhibitors. 690 compounds, 5% hits. AID 1508639; note: potency is the fitted concentration of half-maximal effect; % is set by controls: 0 for no effect and ±100 for the full control effect
FLuc ctr PMP22 – counter-screen for PMP22 expression modulators: firefly luciferase inhibition; 690 tested, under 10 active; purified P. pyralis FLuc, luminescence, 10 min; Potency, µM (titrated, usually from 57.5 µM), without a hit: top-dose activity, negative = inhibition, actives largely listed as inhibitors; shares compounds with PMP22 txn; note: % of control where 0% means no effect
Target sequence (P08659 whole entry, looked up): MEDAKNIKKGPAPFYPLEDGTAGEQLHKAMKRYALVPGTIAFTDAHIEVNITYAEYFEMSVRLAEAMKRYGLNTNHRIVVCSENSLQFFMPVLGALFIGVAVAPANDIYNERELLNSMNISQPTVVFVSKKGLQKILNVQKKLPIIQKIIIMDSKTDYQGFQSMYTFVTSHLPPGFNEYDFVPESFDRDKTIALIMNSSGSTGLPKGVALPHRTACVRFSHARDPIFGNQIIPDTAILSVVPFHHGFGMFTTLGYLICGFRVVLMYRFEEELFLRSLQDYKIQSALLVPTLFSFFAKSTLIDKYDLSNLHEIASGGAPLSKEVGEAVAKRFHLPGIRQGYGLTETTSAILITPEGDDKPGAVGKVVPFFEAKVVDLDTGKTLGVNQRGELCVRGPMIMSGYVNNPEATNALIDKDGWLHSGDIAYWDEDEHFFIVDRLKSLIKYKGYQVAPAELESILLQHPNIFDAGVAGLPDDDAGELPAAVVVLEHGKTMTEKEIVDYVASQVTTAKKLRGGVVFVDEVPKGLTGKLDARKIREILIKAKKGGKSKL
S16 F2sN tox cnf – confirmation of cytotoxicity in S16 Pmp22-F2sN Schwann cells (luciferase reporters placed in the Pmp22 gene). shares compounds with PMP22 txn. S16 Schwann cells viability, CellTiter-Glo ATP luminescence, 24 h. Potency, µM (doses to about 57.5 µM), inactives show at the highest dose activity change, negative = viability loss, most hits filed as cytotoxic. 690 compounds, 7% hits. AID 1508641; note: potency is the fitted concentration of half-maximal effect; % is set by controls: 0 for no effect and ±100 for the full control effect
PMP22 txn conf – PMP22 transcription modulation, confirmatory; shares compounds with PMP22 txn; 690 compounds, 22% hits; Potency, µM (series often up to 57.5 µM), for inactives: top-dose activity change, negative = inhibition, usual class: inhibitors; S16 Schwann cells Pmp22-F2sN, dual luciferase, 24 h; active = clear falling dose curves in both reporters; inconclusive = both reporters move, but less clearly or upward; inactive = either reporter flat; the % is the FLuc reporter signal; note: potency is the fitted concentration of half-maximal effect
PMP22 prot conf – confirmation of modulators of rat PMP22 protein expression. shares compounds with PMP22 txn. S16 Schwann cells Pmp22-HiBiT, luminescence, 48 h. Potency, µM (highest dose often 27.9 µM), without a hit: at the top dose activity change, negative = inhibition, usual class: inhibitors. 95 tested, under 10 active
Target sequence (P25094 whole entry, looked up): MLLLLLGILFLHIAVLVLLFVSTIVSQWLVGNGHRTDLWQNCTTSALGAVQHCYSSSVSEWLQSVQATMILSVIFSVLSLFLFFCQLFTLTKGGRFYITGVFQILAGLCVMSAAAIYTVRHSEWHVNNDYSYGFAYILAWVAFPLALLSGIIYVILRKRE
* hit, by the source's call; i = inactive; ? = inconclusive; nt = not tested or not shown. Unless noted, calls come from the whole dose curve; as a rule, active = well fitted curve in the direction sought with a large enough effect; inconclusive = small, poorly fitted or top-dose-only effect, or another doubt; inactive = no such curve, though single readings can be large; an effect the other way counts as inactive or inconclusive.

SMILES	p53null 39C kill	p53null 32C tox	SKOV3 invasion	pS6 MEF inh	PMP22 txn	S16 viability	NLuc sat counter	NLuc Km ctr	FLuc ctr PMP22	S16 F2sN tox cnf	PMP22 txn conf	others
Cc1ccc(C)c(N2CCN(C(=O)C3CCCN(S(=O)(=O)c4ccc5c(c4)oc(=O)n5C)C3)CC2)c1 (configuration not stated)	14.5%	?	i	4.6%	15.2µM*	-15.1%	-9.6%	5.5%	2.7%	-15.3%	?
COc1ccc(OC)c(NC(=O)c2noc3c2CCCC3)c1	-14.6%	-5.8%	1.5%	3.5%	-7.6%	-4.1%	nt	nt	nt	nt	nt
Cc1cccc2c1-c1sc(C(=O)N(C)c3cccc(C(F)(F)F)c3)cc1CO2	-7.5%	-6.0%	-6.5%	-0.5%	-28.9%	-14.0%	nt	nt	nt	nt	nt
N#CC[C@H](C1CCCC1)n1cc(-c2ncnc3[nH]ccc23)cn1	nt	nt	36.9%	nt	nt	nt	nt	nt	nt	nt	nt
Cc1ccc(F)cc1NC(=O)CSc1nc(-c2cccs2)cc(C(F)(F)F)n1	?	-3.1%	-0.7%	?	14.1µM*	0.0%	-20.1%	-17.0%	2.1%	-7.5%	-14.2%
CC(=O)c1c(C)oc2ccc(N(C(=O)Oc3ccccc3)S(=O)(=O)c3ccc(C(C)(C)C)cc3)cc12	24.6%	25.0%	15.4%	-15.3%	12.7µM*	2.4%	-14.0%	-5.6%	-1.7%	-5.4%	?
CCCCNC(=O)c1cnn2c(C)c(Cc3c(C)cc(C)cc3C)c(C)nc12	22.5%	?	-2.2%	1.1%	?	-25.1%	nt	nt	nt	nt	nt
C[C@@H](CN1CC(=O)NC(=O)C1)N1CC(=O)NC(=O)C1	nt	nt	-10.2%	nt	nt	nt	nt	nt	nt	nt	nt
Cc1ccc(SCC(=O)Nc2ccc3oc(-c4cccc(C)c4)nc3c2)cc1	-12.2%	-16.3%	i	-9.9%	0.1%	3.3%	nt	nt	nt	nt	nt
Cc1cccc(N2CCN(C(=O)c3cccc(-n4c(C)nc5cccnc54)c3)CC2C)c1 (configuration not stated)	13.1%	-1.2%	-3.7%	-0.3%	?	-19.7%	nt	nt	nt	nt	nt
CCc1ccc(NC(=O)CC2C(=O)OCCN2CC)cc1 (configuration not stated)	nt	nt	i	?	15µM*	?	-17.2%	-17.3%	-19.2%	-26.6%	?
Cc1ccc(OCCSc2nc3ccc(NC(=O)c4ccc5c(c4)OCO5)cc3s2)cc1	-2.9%	-11.1%	6.4%	-3.6%	13.5µM*	-0.4%	-2.8%	0.9%	-1.9%	?	?
Cc1ccc2[nH]c(CSc3nnc(COc4ccccc4C)n3C)cc(=O)c2c1	25.3%	-6.9%	i	-14.2%	13.4µM*	?	?	?	-6.8%	?	-22.6%
C[C@@H](Oc1cc(-c2cnn(C3CCNCC3)c2)cnc1N)c1c(Cl)ccc(F)c1Cl	nt	nt	-15.8%	nt	nt	nt	nt	nt	nt	nt	nt
O=C(O)c1ccc(O)c2ncc(N3CCOCC3)cc12	nt	nt	4.3%	nt	nt	nt	nt	nt	nt	nt	nt
O=C(NCCCN1CCN(c2ccc(F)cc2)CC1)Nc1ccccc1Cl	6.3%	-2.7%	?	-9.0%	13.4µM*	-22.4%	?	-0.4%	5.6%	?	-13.9%
CCOc1cc2ncc(C#N)c(Nc3ccc(F)c(Cl)c3)c2cc1NC(=O)C=CCN(C)C	nt	nt	-2.3%	nt	nt	nt	nt	nt	nt	nt	nt
O=S(=O)(NCc1ccc(F)cc1)c1ccc(N2CCCCS2(=O)=O)cc1	1.5%	2.6%	-5.1%	-29.7%	11.9µM*	?	-1.9%	-3.4%	-1.2%	-7.2%	2.5%
Cc1ccc(NC(=O)CSc2nc(-c3ccco3)cc(C(F)(F)F)n2)cc1	-9.4%	5.2%	-3.5%	?	2.15µM*	-8.4%	-7.3%	-1.0%	6.9%	-12.0%	-12.7%
Cc1ccc(NC(=O)CSc2ncc3c(n2)-c2ccc(Cl)cc2N(C)S3(=O)=O)cc1F	-3.0%	1.0%	5.9%	-7.6%	?	9.5%	nt	nt	nt	nt	nt
CCOc1ccc(C(=O)Nc2ccc3nc(SCCOc4ccccc4)sc3c2)cc1	-2.6%	-10.2%	3.7%	-4.4%	10.6µM*	10.3%	-2.5%	1.7%	4.0%	-10.6%	-40.3%
COc1cccc(C2=CC(c3ccccc3F)n3ncc(C(=O)Nc4ccc(C)cc4)c3N2)c1 (configuration not stated)	20.8%	41.4%	1.6%	-16.3%	?	?	nt	nt	nt	nt	nt
COc1ccc(N2CCN(S(=O)(=O)CCNC(=O)Cc3ccc(-c4ccccc4)cc3)CC2)cc1	-0.8%	-2.4%	i	-6.1%	10.5µM*	10.6%	-9.2%	1.8%	-18.2%	-18.1%	-11.9%
CCCNC(=O)c1cnn2c(C)c(Cc3c(C)cc(C)cc3C)c(C)nc12	7.3%	21.5%	-2.1%	2.1%	15.8µM*	?	?	21.7µM*	-1.9%	-15.4%	?

Screening data as filed in PubChem.
